# Test results from PubChem BioAssay AID504577 (NMMLSC, 2011).
# Out of some 350,000 compounds screened, about 1,300 (0.37%) were called active. What follows is part of a selection rich in actives, with near analogues and random picks from the rest. A number with no mark means an inactive call. Rule as the data show it: active = response mostly above about 7.3% (no sharp cut-off); inactive = mostly below about 5.4%.
# Assay: yeast vacuolar ATPase proton transport modulators – pHLuorin cytosolic pH fluorescence, primary screen (AID 504577); also: actives read high
# Conditions: S. cerevisiae, at 10 µM, hits give high values
row,SMILES,response
1,COc1ccccc1CNC(=O)COC(=O)c1cccs1,-4.49%
2,CCN(CCNC(=O)C1=C(C)C(=O)OC12CCC(C)CC2)c1ccccc1 (stereo not drawn),0.79%
3,CC(=O)Nc1c2c(nn1-c1ccc(C)cc1C)CS(=O)C2 (stereo not drawn),-4.1%
4,COc1ccccc1C(=O)N1C(CC(=O)Nc2ccccc2C)C(=O)NC2CCCCC21 (stereo not drawn),9.51%
5,CCc1nnc(NC(=O)c2cccc(S(=O)(=O)N(C)c3ccc(OC)cc3)c2)s1,3.85%
6,CC(C)c1ccc(OCC(O)CN2CCN(c3ccccn3)CC2)cc1 (stereo not drawn),1.79%
7,Nc1c(-c2ccccc2)nnn1Cc1ccccc1,-5.08%
8,CCn1c(COc2ccccc2)nnc1SCC(=O)Nc1ccc2c(c1)OCCO2,-3.48%
9,Nn1c(SCc2ccccc2)nnc1C1CCCCC1,-2.46%
10,CC(C)(C)C(=O)COC(=O)c1cc(S(=O)(=O)N2CCCCC2)ccc1N1CCOCC1,5.71%
11,O=C(CNC(=O)c1ccccc1Br)NNC(=O)c1cccs1,-0.51%
12,CCC(C)[C@H](NC(=O)N1CCn2c1nc1ccccc12)C(=O)NCc1ccc(OC)cc1 (stereo partly drawn),4.62%
13,COc1cccc(OC)c1C(=O)OCC(=O)/C(C#N)=C(\C)N,6.97% (active)
14,CCCSc1ccc([C@H]2N[C@@](Cc3ccccc3)(C(=O)OC)[C@H]3C(=O)N(C)C(=O)[C@@H]23)cc1,-2.76%
15,Cc1ccc2c(cnn2C(=O)CCC(=O)NC2CCCC2)c1,16.8% (active)
16,Cc1cc(C(C)(C)C)cc(S(=O)(=O)Nc2ccc(C(=O)O)cc2)c1C,-1.72%
17,COc1ccc(C(=O)NC2CC2)cc1OC1CCN(Cc2ccc(SC)cc2)CC1,-0.55%
18,COc1ccc(CC(=O)Nc2c3c(nn2-c2cccc(Cl)c2)CS(=O)C3)cc1 (stereo not drawn),5.74%
19,Cc1ccc(C(=O)Nc2nc3ccc(Cl)cc3s2)o1,20.1% (active)
20,CN(CC(=O)NCC(c1ccccc1)N1CCCC1)S(=O)(=O)c1ccc(Cl)cc1 (stereo not drawn),-3.93%

row,SMILES,response
1,C=CCOC(=O)N1CCC2CC1c1cc(-c3ccc(OC)cc3)ccc12 (stereo not drawn),-1.16%
2,O=C(NC1CCN(Cc2ccccc2)CC1)c1cc(Br)c(Br)[nH]1,10.4% (active)
3,COc1ccc(N2C(=O)C(CC(=O)Nc3ccccc3)N(Cc3ccc(OC)c(OC)c3)C2=O)cc1 (stereo not drawn),0.01%
4,CC(=O)C1=C(C)NC(=O)NC1c1cc(Br)ccc1OCC#N (stereo not drawn),1.72%
5,COc1ccc(C(CNC(=O)c2ccc(OCc3cscn3)cc2)N2CCCC2)cc1 (stereo not drawn),2.42%
6,CC1(c2nnc(-c3ccncc3)o2)CC(c2cccnc2)=NO1 (stereo not drawn),0.16%
7,COc1ccc(N2CCN(C(=O)CNC(=O)c3ccc(C(C)(C)C)cc3)CC2)cc1,13.9% (active)
8,O=C(Nc1ccc(S(=O)(=O)Nc2nccs2)cc1)c1cc(-c2ccncc2)nc2ccccc12,2.45%
9,C=CC[C@H](CC(=O)NCCO)C(=O)N[C@@H](COC(=O)[C@@H](CC=C)Cc1ccc(F)cc1)Cc1c[nH]c2ccccc12,7.71%
10,Cc1ccccc1CS(=O)(=O)CC1(O)CCN(C(=O)c2cccc(C(F)(F)F)c2)CC1,-0.64%
11,O=C(Nc1ccncc1)c1cc(-c2ccccn2)nc2ccc(Br)cc12,0.9%
12,Cc1cc(=O)[nH]c(N/N=C/c2c(C)nn(-c3ccccc3Cl)c2Cl)n1,8.62% (active)
13,C#CCN(C[C@@H]1[C@@H](OC(=O)NC2CC2)[C@@H](OC(=O)NC2CC2)Cn2c(=O)ccc(=O)n21)S(=O)(=O)c1ccc(C)cc1,-0.61%
14,O=C(c1ccc(=O)oc1)N1CCC(C(O)(c2ccccc2)c2ccccc2)CC1,2.64%
15,CCOc1ccc(CCNC(=O)C2=C(C)C(=O)OC23CCC(C)CC3)cc1OCC (stereo not drawn),11.3% (active)
16,O=C(Cc1ccccc1)NCC1OCCc2ccccc21 (stereo not drawn),2.21%
17,CN(C)S(=O)(=O)c1cc(C(=O)Nc2ccn(C)n2)c(Cl)cc1Cl,-0.21%
18,Cc1cc(=O)oc2c(C)c(OCC(=O)NCCN3CCOCC3)ccc12,1.98%
19,OCC(O)CN(c1ccccc1)c1ccccc1 (stereo not drawn),1.73%
20,O=C(C1=C[C@H](c2ccc(C(F)(F)F)cc2)C[C@H](OCc2ccc(CO)cc2)O1)N1CCN(Cc2ccccc2)CC1,3.16%

row,SMILES,response
1,CCCC[C@@H]1CN=C(N)N1CCc1cc(C(F)(F)F)cc(C(F)(F)F)c1,14.3% (active)
2,O=C(CC(n1cncn1)C(Cl)(Cl)Cl)c1ccc([N+](=O)[O-])cc1 (stereo not drawn),4.51%
3,CCCCC(CC(C)O)c1n[nH]c(=S)n1-c1ccccc1 (stereo not drawn),3.53%
4,COc1cc(/C=C2/C(=O)ON=C2C)ccc1OCc1ccccc1F,2.69%
5,COc1cc(CN2CCCC(C(=O)c3ccc(SC)cc3)C2)cc(Cl)c1O (stereo not drawn),13.8% (active)
6,O=C(CCCN1C(=O)c2ccccc2C1=O)Oc1ccc(Cl)cc1,8.16%
7,COC(=O)C(C)n1cnc2c(nnn2-c2cccc(Cl)c2)c1=O (stereo not drawn),16.6% (active)
8,c1ccc(-c2nnc3n2NC(c2ccc4c(c2)OCO4)S3)cc1 (stereo not drawn),-3.32%
9,COc1ccc(/C=N/NC(=O)c2cccc(C(F)(F)F)c2)cc1,13.1% (active)
10,O=C(CNC(=O)c1cc(S(=O)(=O)N2CCOCC2)ccc1N1CCCC1)Nc1ccc(F)c(F)c1,-1.89%
11,COC(=O)Nc1ccc(S(=O)(=O)N2CCN(CCN3C(=O)C4C5C=CC(C5)C4C3=O)CC2)cc1 (stereo not drawn),1.48%
12,CN(C)CCN=c1cc(-c2ccccc2)oc2ccc(Cl)cc12,1.09%
13,COc1ccc(CN2CCCC(C(=O)c3ccc(Cl)cc3)C2)cc1Cn1cncn1 (stereo not drawn),-2.81%
14,Cc1cc(C(=O)Nc2nnc(C3CC3)s2)c(C)s1,3.66%
15,O=C(C[C@@H]1C/C=C\CCC(=O)OC[C@@H]2CCCN2C1=O)NCCO,-3.85%
16,Cc1cc(C(F)(F)F)nn1CC(=O)N1CCCC1,6.02%
17,COC(=O)c1cc(Oc2ccc(S(=O)(=O)N3CCOCC3)cc2[N+](=O)[O-])cc(C(=O)OC)c1,13.9% (active)
18,Cc1ccccc1NC(=O)N1CCCC1C(=O)NCc1ccccc1 (stereo not drawn),-1.65%
